Compounds with a hit are over-represented: about 2.5% of the library has one in this group of screens.
Mcl1 Bid PPI: Mcl-1/Bid interaction inhibition; Q07820; inhibition, % at 21.7 µM; TR-FRET Mcl-1/Bid-Dy647 peptide binding, 1536-well; AID 1021; 0.97% of 220,000 active;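 active = compounds that cut the binding signal by more than half at the single screening dose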;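 note: His-tagged Mcl-1 with europium anti-His antibody binding Bid BH3 peptide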
Mcl1 Noxa PPI: Mcl-1/Noxa interaction inhibition; Q07820; TR-FRET Mcl-1/Noxa peptide binding, 2 h; inhibition, % at 21.7 µM; 1.5% of 220,000 active;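 active = compounds that cut the protein-peptide binding signal by more than 50% relative to plate controls in a single-dose test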;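 note: His-tagged Mcl-1 with rhodamine Noxa BH3 peptide and terbium anti-His antibody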
MCL1 BIM primary: disrupts human MCL1 binding to BIM-BH3 peptide; Q07820; GST-MCL1 / FITC-Bim-BH3 fluorescence polarization; inhibition, % at 10.9 µM; 0.68% of 320,000 active; AID 2057;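 active = inhibition above the mean inhibition of all tested compounds plus 3 SD, set per campaign, cut at about 40% in these data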;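 note: higher means more loss of mP so more displacement of Bim peptide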
Mcl-1 Bim block: human Bim-Mcl-1 interaction inhibition; inhibition, % at 10 µM; 0.1% of 190,000 active; AID 1009; Q07820; Bead-based flow cytometry, Bim peptide-Mcl-1 binding; in the data active = inhibition above about 40%
14-3-3 Bad PPI: disrupts binding of bovine 14-3-3 zeta to phospho-Bad peptide. inhibition, % at 21.7 µM. 0.71% of 220,000 active. TR-FRET 14-3-3zeta/Dy647-pBad peptide displacement, 1 h. P63103;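 active = inhibition above about 70%, limit read from the data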
Target sequence (P63103 whole entry, looked up): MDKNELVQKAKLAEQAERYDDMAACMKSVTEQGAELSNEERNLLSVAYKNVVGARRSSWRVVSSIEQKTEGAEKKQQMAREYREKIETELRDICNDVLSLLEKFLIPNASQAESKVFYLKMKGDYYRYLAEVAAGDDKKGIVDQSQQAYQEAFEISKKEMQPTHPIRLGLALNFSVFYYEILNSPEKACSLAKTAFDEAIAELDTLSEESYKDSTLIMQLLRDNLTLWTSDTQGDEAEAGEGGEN
A number is an active result; – = inactive; · = no result shown.

SMILES | Mcl1 Bid PPI | Mcl1 Noxa PPI | MCL1 BIM primary | Mcl-1 Bim block | 14-3-3 Bad PPI
COc1ccc(C(=O)Nc2ccnn2C2CCN(CCC(C)c3ccc(C)o3)CC2)cc1 (stereo not given) | · | · | – | · | ·
CCOc1ccc(CCN2CN(C3CCCCC3)CNC2=S)cc1OCC | – | – | – | · | –
N#CC1=C(N2CCOCC2)/C(=C\c2ccccc2)CC1 | – | – | – | – | –
CCc1nnc(NC(=O)c2ccc3ncsc3c2)s1 | 56.1 | – | – | · | –
Nc1nn(S(=O)(=O)c2cccc3nsnc23)cc1-c1ccc(Br)cc1 | – | – | – | – | –
COc1ccc(Br)cc1S(=O)(=O)NNC(=O)c1c(C)nc2ccccn12 | – | – | – | – | –
COc1ccc(N2Nc3n[nH]c(N)c3N2)cc1 | – | 56 | – | – | –
O=C(c1ccco1)N1CCN(CCCCN2C(=O)c3ccccc3C2=O)CC1 | – | – | – | – | –
Cc1cc(O)cc2c(=O)c3ccccc3sc12 | – | 59.0 | – | – | –
Cc1ccc(S(=O)(=O)N(C)CC(=O)O/N=C(\N)c2ccc([N+](=O)[O-])cc2)cc1 | – | – | – | – | –
CC1CCCCC1NC(=O)CSc1nnnn1-c1ccccc1 (stereo not given) | – | – | – | – | –
O=C(c1ccco1)N1CCN(C(c2ccc(Cl)cc2)c2nnnn2CC2CCCO2)CC1 (stereo not given) | 55 | – | – | – | 81
O=C(N/N=C/C(Br)=C\c1ccccc1)c1ccco1 | 74.0 | – | – | · | –
COc1ccc(OC)c(/C=N/c2oc(-c3ccco3)c(-c3ccco3)c2C#N)c1 | – | 77 | – | – | –
Cc1nc(Nc2ccc3c(c2)OCCO3)c2oc3ccccc3c2n1 | – | – | – | – | 73
Cc1ccc2c(Cl)cc(Cl)c(OCC(=O)NCc3ccco3)c2n1 | – | 94 | · | – | –
O=C(COc1ncnc2ccccc12)NCCc1ccc(F)cc1 | – | – | – | – | –
O=C(NCCCc1ccccc1)c1cccc(S(=O)(=O)N2CCOCC2)c1 | · | · | – | · | ·
Cc1onc(C(=O)NN)c1-c1csc(COc2ccc(Cl)cc2)n1 | – | – | – | · | –
CCOC(=O)c1ccc(COC(=O)c2ccc3c(c2)-c2ccccc2C3=O)cc1 | – | – | – | – | –
Oc1oc(-c2ccccc2Br)nc1C=Nc1ccc(Br)cn1 | – | – | – | – | 76
Cc1cc(/C(N)=N/OC(=O)c2cccc(Cl)c2)no1 | – | – | – | · | –
O=c1c2c3nc4ccccc4nc3n(Cc3ccccc3)c2ncn1Cc1ccco1 | – | 73 | · | – | –
Cc1ccc2nc(-c3ccc(NC(=O)CSc4nc(N)cc(=O)[nH]4)cc3)sc2c1 | 53 | – | – | · | –
NS(=O)(=O)c1cc2c(cc1Cl)NC(Cc1ccccc1)NS2(=O)=O (stereo not given) | 97 | – | – | · | –
SMILES | Mcl1 Bid PPI | Mcl1 Noxa PPI | MCL1 BIM primary | Mcl-1 Bim block | 14-3-3 Bad PPI
C=CCN=C(NC#N)SC | – | – | – | · | –
O=C1OC2(c3ccccc31)c1cc(I)c(O)c(I)c1Oc1c2cc(I)c(O)c1I | · | · | 87 | · | ·
COc1ccccc1C(=O)N=Nc1c(O)[nH]c2ccc([N+](=O)[O-])cc12 | – | 78 | · | – | –
COc1cc(C(=O)N/N=C\c2ccccc2)c([N+](=O)[O-])c(OC)c1OC | 95 | – | – | – | –
CCC(=O)Nc1cc(-c2nn(C)c(=O)c3ccccc23)ccc1N1CCOCC1 | – | – | – | – | –
COc1ccc(C2(O)CCN(C(=O)c3ccc4c(c3)OCO4)CC2)cc1 | – | – | – | – | –
CCOC(=O)c1ccc2c(c1)C1C=CCC1C(C(=O)OCC)N2 (stereo not given) | · | · | – | · | ·
COc1ccc(N2Cc3ccccc3C2=O)cc1 | · | · | – | · | ·
CN(C)C=Nc1ncc2c3ccccc3n(CCN(C)C)c2c1C#N | – | – | – | – | –
Cc1nc(-c2ccccc2)sc1C(=O)CSc1ccc(Cl)cc1 | – | 64.2 | – | – | –
O=C(CCc1ccccc1)Nc1ccc(N2CCOCC2)cc1 | – | 53 | – | – | –
Cc1cc(C)cc(NC(=O)Oc2ccccc2N2CCCCC2)c1 | – | 50.7 | – | · | –
Cc1ccc(SCC(=O)OCC(=O)NCC2CCCCC2)cc1C | · | · | – | · | ·
CN1CCc2c(OCC(=O)N3N=C(c4cccs4)CC3c3ccc(F)cc3)cccc2C1=O (stereo not given) | 53.9 | – | – | – | –
CCOC(=O)C1=C(O)/C(=C/c2cc(OC)c(O)c(OC)c2)SC1=Nc1ccc(OC)cc1 | – | 75 | · | – | –
